Results filed as inconclusive are left out. The source made the active and inactive calls. Unless noted, calls follow the shape of the full dose curve.
Key:
[1] = Nuclear factor erythroid 2-related factor 2/antioxidant responsive element (Nrf2/ARE) small molecule agonists: qHTS cell viability counter screen in human keratinocytes (AID 1919968; active = well fitted curve in the direction sought with a large enough effect in the repeat runs; an effect the other way counts as inactive or inconclusive; also: nearly all actives have a fitted effect of over 55% in size)
Procedure, shortened: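 In human HaCaT keratinocytes stably expressing an ARE-driven luciferase, compound exposure lasted 23 h at 37 C under 5% CO2. Viable cells are quantified with a protease-based fluorogenic reagent (CellTiter-Fluor) read 1 h after addition.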

[2] = Nuclear factor erythroid 2-related factor 2/antioxidant responsive element (Nrf2/ARE) small molecule agonists: luciferase reporter gene qHTS assay in human keratinocytes (AID 1919969); also: nearly all actives have a fitted effect of over 35% in size
[3] = target: Gonadotropin-releasing hormone receptor (Homo sapiens) (UniProt P30968); assay: Human gonadotropin-releasing hormone receptor (GnRHR) small molecule agonists, calcium flux assay in GnRHR-HEK293 cells (AID 1920063); also: nearly all actives have a fitted effect of over 35% in size
Procedure, shortened: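 Intracellular calcium rise is the read-out: engineered human GnRHR HEK293 cells, dye-loaded, are exposed to DMSO-dissolved compounds and fluorescence at Ex/Em 480/540 is tracked for 3 min.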

[4] = target: KiSS-1 receptor (Homo sapiens) (UniProt Q969F8); assay: Human kisspeptin (KISS1R) small molecule agonists, calcium flux assay in KISS1R-HEK293 cells (AID 1920064; active = well fitted curve in the direction sought with a large enough effect in the repeat runs; an effect the other way counts as inactive or inconclusive)
Procedure, shortened: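 Concentration-response testing used 15 concentrations in triplicate on human KISS1R-expressing HEK293 cells. Calcium-dependent fluorescence (Ex/Em 480/540) was followed kinetically for 3 min after compound transfer.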

[5] = G protein-coupled receptor (GPCR) small molecule agonists, calcium flux assay: HEK293 wild type cell line counter screen (AID 1920065)
Procedure, shortened: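 Fluorescence intensity signals activation. After overnight (18 h) culture and a 1 h calcium dye load at 37 C, compounds are added by pin tool and the plate read at 480/540 nm for 3 min in 1 s steps.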

[6] = p53 small molecule agonists, cell-based qHTS assay with human liver microsomes (AID 1963577)
Procedure, shortened: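 p53RE-bla cells, 4,000/well, compound added after 5 h, with human liver microsomes 0.5 mg/mL and NADPH 0.5 mg/mL final; 16 h at 37 C, then LiveBLAzer 2 h RT, fluorescence.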

[7] = p53 small molecule agonists, cell-based qHTS assay with rat liver microsomes (AID 1963578)
Procedure, shortened: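 p53RE-bla cells, 4,000/well, pre-incubated 5 h, then given compounds plus rat liver microsomes (0.5 mg/mL final) and NADPH (0.5 mg/mL final). Incubation 16 h at 37 C; beta-lactamase reporter read by LiveBLAzer fluorescence after 2 h at room temperature.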

[8] = p53 small molecule agonists, cell-based qHTS assay with human liver microsomes: qHTS cell viability counter screen (AID 1963579); also: nearly all actives have a fitted effect of over 45% in size
Procedure, shortened: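 p53RE-bla cells, 4,000/well, dosed 5 hours after plating, with human liver microsomes (0.5 mg/mL final) plus NADPH (0.5 mg/mL final), 16 hours at 37 C. Viability read as CellTiter-Glo luminescence after 30 min at room temperature.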

[9] = p53 small molecule agonists, cell-based qHTS assay with rat liver microsomes: qHTS cell viability counter screen (AID 1963580); also: nearly all actives have a fitted effect of over 45% in size
Procedure, shortened: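 Cytotoxicity counter screen: intracellular ATP measured by CellTiter-Glo luminescence in the same wells as the beta-lactamase reporter read, on HCT-116 p53RE-bla cells exposed 16 h at 37 C to compounds with rat liver microsomes and NADPH, each 0.5 mg/mL final.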

[10] = p53 small molecule agonists, cell-based qHTS assay: qHTS cell viability counter screen (AID 1963581); also: nearly all actives have a fitted effect of over 45% in size
Procedure, shortened: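 Luminescence from CellTiter-Glo, reflecting ATP content, serves as the cytotoxicity measure; it is taken after the 2 h reporter substrate step in HCT-116 p53RE-bla cells dosed for 16 h at 37 C.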

[11] = p53 small molecule agonists, cell-based qHTS assay (AID 1963582; active = well fitted activation curve with a large enough effect in the signal ratio in the repeat runs, not every such curve was filed as active; the % refers to the signal ratio)
Procedure, shortened: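 After plating, p53RE-bla cells sat 5 h in the incubator; compounds or DMSO vehicle were pinned in; a 16 h incubation at 37 C followed; FRET substrate was added and, 2 h later at RT, fluorescence was measured.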

[12] = cAMP Responsive Elements (CRE) small molecule agonists, cell-based qHTS assay (AID 1963590)
Procedure, shortened: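 Compound exposure lasted 3 h at 37 C/5% CO2 in CRE-bla HEK 293T cells grown in assay medium with 10% dialyzed FBS and 25 mM HEPES. Reporter signal came from LiveBLAzer B/G FRET substrate, 2 h, room temperature.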

[13] = cAMP Responsive Elements (CRE) small molecule antagonists, cell-based qHTS assay (AID 1963591; active = well fitted inhibition curve with a large enough effect in the signal ratio in the repeat runs, not every such curve was filed as active; the % refers to the signal ratio)
Procedure, shortened: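 Stimulation used NKH477 at a final 0.25 uM for 3 h in compound-treated CRE-bla HEK293T cells, seeded 18 h beforehand. Reporter activity was measured with LiveBLAzer B/G FRET substrate after 2 h at room temperature.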

[14] = target: Beta-2 adrenergic receptor (Homo sapiens) (UniProt P07550); assay: Adrenergic beta2 receptor (ADRB2) small molecule antagonists, cell-based qHTS assay (AID 1963592); also: series mostly up to about 92 µM; nearly all actives have a fitted effect of over 50% in size
Procedure, shortened: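 Assay format: CHO-ADRB2 cells, 18-20hr seeding at 37C/5% CO2, then compound plus 1nM isoproterenol agonist mix for 0.5hr RT. Homogeneous time-resolved fluorescence cAMP detection after 1hr, expressed as 665/615 nm ratio.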

[15] = target: D(2) dopamine receptor (Homo sapiens) (UniProt P14416); assay: Dopamine D2 receptor (DRD2) small molecule antagonists, cell-based qHTS assay (AID 1963595; active = well fitted inhibition curve with a large enough effect in the signal ratio in the repeat runs, with a control signal flat; the % refers to the signal ratio)
Procedure, shortened: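 HEK293 cells stably expressing DRD2, preincubated with 0.1 mM Ro20-1724 and compounds 10 min, were stimulated with 200 nM NKH477 plus 12 nM quinpirole for 30 min at room temperature; cAMP measured by HTRF (665/620 nm).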

[16] = target: Muscarinic acetylcholine receptor M1 (Homo sapiens) (UniProt P11229); assay: Cholinergic receptor muscarinic 1 (CHRM1) small molecule agonists, cell-based qHTS assay (AID 1963589); also: nearly all actives have a fitted effect of over 35% in size
Procedure, shortened: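 Fluorescent calcium dye reports M1 activation in stably transfected CHO cells. Compounds, 15 concentrations, added after 1 h dye loading at 37 C; kinetic reading at 1 sec intervals.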

[17] = target: D(2) dopamine receptor (Homo sapiens) (UniProt P14416); assay: Dopamine D2 receptor (DRD2) small molecule agonists, cell-based qHTS assay (AID 1963594); also: nearly all actives have a fitted effect of over 35% in size
Procedure, shortened: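 HEK293 cells stably expressing human DRD2, pre-treated with PDE inhibitor Ro20-1724 (0.1 mM final) and compound 10 min at room temperature, then stimulated with NKH477 (200nM […]) for 30 min. cAMP read by HTRF (665/620 nm).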

[18] = target: Muscarinic acetylcholine receptor M1 (Homo sapiens) (UniProt P11229); assay: Cholinergic receptor muscarinic 1 (CHRM1) small molecule antagonists, cell-based qHTS assay (AID 1963588); also: nearly all actives have a fitted effect of over 40% in size
Procedure, shortened: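 Compounds were tested at 15 concentrations in three independent runs. Dye-loaded CHRM1-CHO cells were exposed 5 min at room temperature before stimulation by acetylcholine added at 50nM. Intracellular calcium was read kinetically on FDSS for 3 min.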
% is scaled to controls: 0 for no effect and ±100 for the full control effect.

Beta-2 adrenergic receptor (Homo sapiens), sequence (P07550 whole entry, looked up): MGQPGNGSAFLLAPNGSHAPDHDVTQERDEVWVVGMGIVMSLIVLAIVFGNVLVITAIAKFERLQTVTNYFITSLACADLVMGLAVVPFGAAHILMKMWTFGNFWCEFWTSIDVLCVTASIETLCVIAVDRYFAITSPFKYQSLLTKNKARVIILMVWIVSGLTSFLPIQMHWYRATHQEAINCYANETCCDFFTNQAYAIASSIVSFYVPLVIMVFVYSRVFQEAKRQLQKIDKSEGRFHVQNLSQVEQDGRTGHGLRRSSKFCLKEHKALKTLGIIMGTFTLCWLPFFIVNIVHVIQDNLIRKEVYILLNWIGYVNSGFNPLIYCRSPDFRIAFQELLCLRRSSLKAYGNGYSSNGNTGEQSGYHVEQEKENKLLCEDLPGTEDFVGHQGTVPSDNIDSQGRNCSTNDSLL
D(2) dopamine receptor (Homo sapiens), sequence (P14416 whole entry, looked up): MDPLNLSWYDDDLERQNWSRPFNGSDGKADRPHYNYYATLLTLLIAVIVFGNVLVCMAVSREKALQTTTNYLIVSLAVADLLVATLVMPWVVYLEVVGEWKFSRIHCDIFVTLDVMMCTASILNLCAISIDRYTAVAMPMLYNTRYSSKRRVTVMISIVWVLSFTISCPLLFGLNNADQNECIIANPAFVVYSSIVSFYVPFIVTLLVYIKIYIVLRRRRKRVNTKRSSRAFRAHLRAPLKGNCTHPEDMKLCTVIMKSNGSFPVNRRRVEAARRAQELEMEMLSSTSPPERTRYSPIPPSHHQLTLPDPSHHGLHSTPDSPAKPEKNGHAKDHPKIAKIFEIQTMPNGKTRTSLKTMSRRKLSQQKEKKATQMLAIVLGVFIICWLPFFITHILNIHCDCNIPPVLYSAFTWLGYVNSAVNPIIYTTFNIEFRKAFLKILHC
KiSS-1 receptor (Homo sapiens), sequence (Q969F8 whole entry, looked up): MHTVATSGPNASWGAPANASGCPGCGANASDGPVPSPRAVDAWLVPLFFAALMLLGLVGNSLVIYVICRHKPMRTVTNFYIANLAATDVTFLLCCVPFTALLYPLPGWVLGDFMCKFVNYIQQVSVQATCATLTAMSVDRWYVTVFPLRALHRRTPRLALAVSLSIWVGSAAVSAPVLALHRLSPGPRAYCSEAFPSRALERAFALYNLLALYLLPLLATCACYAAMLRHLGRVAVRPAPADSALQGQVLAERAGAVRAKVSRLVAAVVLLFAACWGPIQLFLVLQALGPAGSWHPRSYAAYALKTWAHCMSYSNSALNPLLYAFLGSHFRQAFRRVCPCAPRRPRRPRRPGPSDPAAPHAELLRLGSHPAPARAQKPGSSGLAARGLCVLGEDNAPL
Muscarinic acetylcholine receptor M1 (Homo sapiens), sequence (P11229 whole entry, looked up): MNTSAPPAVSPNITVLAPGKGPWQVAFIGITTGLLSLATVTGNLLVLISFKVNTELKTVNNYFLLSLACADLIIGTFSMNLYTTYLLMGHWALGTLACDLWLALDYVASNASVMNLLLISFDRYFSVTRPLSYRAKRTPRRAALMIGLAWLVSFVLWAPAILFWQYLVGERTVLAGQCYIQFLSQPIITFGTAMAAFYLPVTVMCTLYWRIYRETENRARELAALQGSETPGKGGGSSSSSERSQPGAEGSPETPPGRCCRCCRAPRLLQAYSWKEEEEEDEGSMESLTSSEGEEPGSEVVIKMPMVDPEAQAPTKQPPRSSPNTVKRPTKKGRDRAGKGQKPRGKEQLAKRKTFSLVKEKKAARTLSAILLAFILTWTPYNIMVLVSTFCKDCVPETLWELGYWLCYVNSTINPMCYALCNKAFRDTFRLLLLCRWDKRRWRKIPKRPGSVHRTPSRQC
Gonadotropin-releasing hormone receptor (Homo sapiens), sequence (P30968 whole entry, looked up): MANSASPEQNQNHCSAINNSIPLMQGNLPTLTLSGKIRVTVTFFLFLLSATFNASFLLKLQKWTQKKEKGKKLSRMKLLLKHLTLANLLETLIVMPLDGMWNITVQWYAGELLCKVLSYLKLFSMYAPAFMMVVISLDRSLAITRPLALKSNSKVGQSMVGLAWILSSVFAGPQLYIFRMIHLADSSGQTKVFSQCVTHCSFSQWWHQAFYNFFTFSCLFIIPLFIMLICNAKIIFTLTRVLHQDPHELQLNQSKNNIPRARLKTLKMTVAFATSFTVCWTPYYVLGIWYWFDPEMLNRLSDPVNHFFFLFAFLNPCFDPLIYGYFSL

O=C(Oc1ccccc1C(=O)O)c1ccccc1O
inactive: Potency [1] | Potency [2] | Potency [3] | outcome [4] | outcome [5] | Potency [6] | Potency [7] | Potency [8] | Potency [9] | Potency [10] | Potency [11] | Potency [12] | Potency [13] | Potency [14] | Potency [15]

CCCCOc1cc(C(=O)NCCN(CC)CC)c2ccccc2n1
inactive: Potency [1] | Potency [2] | Potency [3] | outcome [4] | outcome [5] | Potency [6] | Potency [7] | Potency [8] | Potency [9] | Potency [10] | Potency [11] | Potency [16] | Potency [12] | Potency [13] | Potency [14] | Potency [15]

CN1CCN(C(c2ccccc2)c2ccccc2)CC1
inactive: Potency [1] | Potency [2] | Potency [3] | outcome [4] | outcome [5] | Potency [6] | Potency [7] | Potency [8] | Potency [9] | Potency [10] | Potency [11] | Potency [12] | Potency [13] | Potency [14] | Potency [17] | Potency [15]

NC(=O)NC(=O)Cc1ccccc1
inactive: Potency [1] | Potency [2] | Potency [3] | outcome [4] | outcome [5] | Potency [6] | Potency [7] | Potency [8] | Potency [9] | Potency [10] | Potency [11] | Potency [12] | Potency [13] | Potency [14] | Potency [17] | Potency [15]

O=C1c2ccccc2C(=O)C1c1ccccc1
inactive: Potency [1] | Potency [2] | Potency [3] | outcome [4] | outcome [5] | Potency [6] | Potency [7] | Potency [8] | Potency [9] | Potency [10] | Potency [11] | Potency [12] | Potency [13] | Potency [14] | Potency [17] | Potency [15]

CCN(CCO)CCCC(C)Nc1ccnc2cc(Cl)ccc12 (stereo not given)
inactive: activity change, negative = cytotoxicity [1] -14.6% [at 8.39 µM] | activity, positive = activation [2] -5.51% [at 8.39 µM] | activity change [3] -0.334% [at 5.22 µM, hits give high values] | activation [4] -0.232% [at 6.97 µM] | activation [5] -1.14% [at 5.23 µM] | activation [6] 9.14% [at 5.99 µM] | activation [7] 0.449% [at 5.99 µM] | activity change, negative = cytotoxicity [8] -18.4% [at 5.99 µM] | activity change, negative = cytotoxicity [9] -0.0605% [at 5.99 µM] | activity change, negative = cytotoxicity [10] 14.7% [at 5.99 µM] | activation [11] 0.694% [at 5.99 µM] | activation [12] 0.273% [at 8.39 µM] | activity change, negative = inhibition [13] -1.93% [at 8.39 µM] | activity change, negative = inhibition [14] 1.52% [at 8.39 µM] | activation [17] 4.56% [at 8.39 µM] | activity change, negative = inhibition [15] 12.2% [at 8.38 µM]

O=C1OCCN1/N=C/c1ccc([N+](=O)[O-])o1
inactive: Potency [1] | Potency [2] | Potency [3] | outcome [4] | outcome [5] | Potency [6] | Potency [7] | Potency [8] | Potency [9] | Potency [10] | Potency [11] | Potency [12] | Potency [13] | Potency [14] | Potency [15]

O=NN(CCCl)C(=O)NCCCl
inactive: Potency [1] | Potency [2] | Potency [3] | outcome [4] | outcome [5] | Potency [6] | Potency [7] | Potency [8] | Potency [9] | Potency [10] | Potency [11] | Potency [12] | Potency [13] | Potency [15]

O=C1C(CCS(=O)c2ccccc2)C(=O)N(c2ccccc2)N1c1ccccc1 (stereo not given)
inactive: Potency [1] | Potency [2] | Potency [3] | outcome [4] | outcome [5] | Potency [6] | Potency [7] | Potency [8] | Potency [9] | Potency [10] | Potency [11] | Potency [12] | Potency [13] | Potency [14] | Potency [17] | Potency [15]

Cc1cccc(C(C)(C)C)c1O
inactive: Potency [1] | Potency [2] | Potency [3] | outcome [4] | outcome [5] | Potency [6] | Potency [7] | Potency [8] | Potency [9] | Potency [10] | Potency [11] | Potency [16] | Potency [12] | Potency [14] | Potency [17] | Potency [15]

C1CCN2C[C@@H]3C[C@@H](CN4CCCC[C@@H]34)[C@H]2C1
inactive: Potency [1] | Potency [2] | Potency [3] | outcome [4] | outcome [5] | Potency [6] | Potency [7] | Potency [8] | Potency [9] | Potency [10] | Potency [11] | Potency [12] | Potency [13] | Potency [14] | Potency [17] | Potency [15]

COc1ccc(OC(=O)N(CC(=O)O)Cc2ccc(OCCc3nc(-c4ccccc4)oc3C)cc2)cc1
inactive: Potency [1] | Potency [2] | Potency [3] | outcome [4] | outcome [5] | Potency [6] | Potency [7] | Potency [8] | Potency [9] | Potency [10] | Potency [11] | Potency [18] | Potency [16] | Potency [14] | Potency [15]

O=C(O)CCNC(=O)c1ccc(N=Nc2ccc(O)c(C(=O)O)c2)cc1
inactive: Potency [1] | Potency [2] | Potency [3] | outcome [4] | outcome [5] | Potency [6] | Potency [7] | Potency [8] | Potency [9] | Potency [10] | Potency [11] | Potency [12] | Potency [13] | Potency [14] | Potency [17] | Potency [15]

CCOC(=O)[C@H](CCc1ccccc1)N[C@@H](C)C(=O)N1[C@H](C(=O)O)C[C@@H]2CCC[C@@H]21
inactive: Potency [1] | Potency [2] | Potency [3] | outcome [4] | outcome [5] | Potency [6] | Potency [7] | Potency [8] | Potency [9] | Potency [10] | Potency [11] | Potency [12] | Potency [13] | Potency [17] | Potency [15]

CCn1cc(C(=O)O)c(=O)c2cc(F)c(N3CCNCC3)cc21
inactive: Potency [1] | Potency [2] | Potency [3] | outcome [4] | outcome [5] | Potency [6] | Potency [7] | Potency [8] | Potency [9] | Potency [10] | Potency [11] | Potency [12] | Potency [13] | Potency [17] | Potency [15]

Cn1nnc2c(C(N)=O)ncn2c1=O
inactive: Potency [1] | Potency [2] | Potency [3] | outcome [4] | outcome [5] | Potency [6] | Potency [7] | Potency [8] | Potency [9] | Potency [10] | Potency [11] | Potency [18] | Potency [12] | Potency [13] | Potency [14] | Potency [17] | Potency [15]

From PubChem BioAssay (Tox21)
